# Laboratory results reported in PubChem BioAssay (NCATS).
# Records with an inconclusive call do not appear. Unmarked numbers belong to inactive results. Activity calls are given as the source filed them. Calls follow the shape of the full dose curve.
# Biological target: Cytochrome P450 1A2 (Homo sapiens) (UniProt P05177)
# Assay: p450-cyp1a2 (AID 410);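 as to activity change, negative = inhibition: -100% = full effect of reference inhibitor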
# Conditions: recombinant CYP1A2, luciferin-ME demethylation, luminescence; series mostly up to 11.4 µM
# How it was run: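 Human CYP1A2 (20nM) demethylated Luciferin-ME at its Km (100uM) in 100mM KPO4. After 10 min compound preincubation, NADPH regeneration ran the reaction 60 min at room temperature. Luciferin was read by luminescence, normalized to 57 uM furafylline.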
# Potency is read from the fitted curve at half-maximal effect.
# Cytochrome P450 1A2 (Homo sapiens), sequence (P05177 whole entry, looked up): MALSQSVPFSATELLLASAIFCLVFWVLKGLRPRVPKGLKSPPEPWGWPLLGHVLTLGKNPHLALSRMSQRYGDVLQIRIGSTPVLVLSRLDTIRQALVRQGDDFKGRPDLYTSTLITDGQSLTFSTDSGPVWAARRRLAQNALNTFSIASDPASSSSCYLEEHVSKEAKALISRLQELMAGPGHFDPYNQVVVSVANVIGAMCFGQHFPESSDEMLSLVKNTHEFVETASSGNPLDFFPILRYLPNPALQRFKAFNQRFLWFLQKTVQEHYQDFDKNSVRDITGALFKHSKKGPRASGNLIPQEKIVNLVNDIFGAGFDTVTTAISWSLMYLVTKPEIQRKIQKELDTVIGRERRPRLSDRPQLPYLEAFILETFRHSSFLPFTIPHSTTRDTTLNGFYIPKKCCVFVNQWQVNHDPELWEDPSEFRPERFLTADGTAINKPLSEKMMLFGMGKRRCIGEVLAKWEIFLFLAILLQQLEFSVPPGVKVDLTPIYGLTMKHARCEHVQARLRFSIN
Structure (SMILES),Potency,"activity change, negative = inhibition"
N[C@@H](Cc1c[nH]c2ccc([N+](=O)[O-])cc12)C(=O)O,inactive,–
Nc1nc(-c2cccc([N+](=O)[O-])c2)cc(-c2cc(-c3cccc([N+](=O)[O-])c3)nc(N)n2)n1,–,0.3% [at 2.29 µM]
O=C(O)CC[C@@]1(c2ccccc2)NC(=O)NC1=O,inactive,–
NS(=O)(=O)c1ccc(N=Nc2ccc(O)c(C(=O)O)c2)cc1,inactive,–
N=C(N)SCCSC(=N)N,2 µM (active),–
Cc1c(C(=O)O)nc(/C=C\C(=O)O)[nH]c1=O,inactive,–
O=C(Nc1ccc2ncccc2c1)Nc1ccc2ncccc2c1,–,-28.5% [at 2.29 µM]
Cc1ccc(S(=O)(=O)Oc2cc(S(=O)(=O)O)cc3cc(S(=O)(=O)O)cc(N)c23)cc1,2 µM (active),–
COc1ccc(NC(=S)Nc2ccccc2)cc1,1.26 µM (active),–
Cn1cnc([N+](=O)[O-])c1Sc1nc(N)nc2c1ncn2Cc1ccccc1,3.16 µM (active),–
N=C(N)SCc1cc(Cl)cc(Cl)c1O,5.01 µM (active),–
C[C@@](N)(/C=C\c1ccccc1)C(=O)O,inactive,–
O=C(O)C1(Nc2ccc(Cl)cc2)CCCC1,inactive,–
NS(=O)(=O)c1ccc(N=C2C(=O)Nc3ccccc32)cc1,–,-12.7% [at 2.29 µM]
COCCn1c(=O)c(-c2cc(F)cc(F)c2)nc2cnc(Oc3ccccc3)nc21,5.01 µM (active),–
O=C(O)C(Sc1ccc(Cl)cc1)Sc1ccc(Cl)cc1,–,-27.8% [at 2.29 µM]
N=c1nc(N)nc(N)n1-c1ccc(S(N)(=O)=O)cc1,–,-3.8% [at 2.29 µM]
CN(C)Cc1ccc(O)c(CN(C)C)n1,inactive,–
COC(=O)[C@]1(C)CCC(c2ccc(C)cc2)=C(CC(=O)O)C1,–,-8.4% [at 2.29 µM]
Cc1cc(CN2CCCCC2)c(O)c(CN2CCCCC2)c1,–,-18.8% [at 2.29 µM]
CCO[P@]1(=O)OC[C@@H]2O[C@H](n3cnc4c(N)ncnc43)[C@H](O)[C@@H]2O1,–,-15.6% [at 2.29 µM]
O=C(NCCO)c1ccc(Cl)cc1,3.98 µM (active),–
C/C(=N/S(=O)(=O)c1ccc(Cl)c(Cl)c1)OCC(C)(C)C,inactive,–
